L3MBTL1 inh – blocks human L3MBTL1; Q9Y468; AlphaScreen L3MBTL1–H3K9me1 peptide binding; Potency, µM (titrated, usually from 57.1 µM), inactives show at the highest dose activity, negative = inhibition, actives largely listed as inhibitors; 0.66% of 230,000 active; AID 485360; also: nearly all actives have a fitted effect of over 60% in size
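AlphaScreen proximity signal between nickel-chelate acceptor and streptavidin donor beads (final 10 ug/mL) reports binding of 50 nM L3MBTL1 to 75 nM biotin-H3 K9me1 peptide; complex incubated with compounds 30 min at room temperature; cefsulodin titration as control.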
RECQ1 inh-1 – inhibitors of human RECQ1 DNA helicase; P46063; RECQ1 DNA unwinding, red fluorescence kinetic read; Potency, µM (titrated, usually from 57.3 µM), without a hit: at the highest dose activity, negative = inhibition, most hits filed as inhibitors; 0.54% of 240,000 active;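 also: plate controls were vehicle for no effect and no enzyme for full effect; nearly all actives have a fitted effect of over 30% in size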
Target sequence (P46063 whole entry, looked up): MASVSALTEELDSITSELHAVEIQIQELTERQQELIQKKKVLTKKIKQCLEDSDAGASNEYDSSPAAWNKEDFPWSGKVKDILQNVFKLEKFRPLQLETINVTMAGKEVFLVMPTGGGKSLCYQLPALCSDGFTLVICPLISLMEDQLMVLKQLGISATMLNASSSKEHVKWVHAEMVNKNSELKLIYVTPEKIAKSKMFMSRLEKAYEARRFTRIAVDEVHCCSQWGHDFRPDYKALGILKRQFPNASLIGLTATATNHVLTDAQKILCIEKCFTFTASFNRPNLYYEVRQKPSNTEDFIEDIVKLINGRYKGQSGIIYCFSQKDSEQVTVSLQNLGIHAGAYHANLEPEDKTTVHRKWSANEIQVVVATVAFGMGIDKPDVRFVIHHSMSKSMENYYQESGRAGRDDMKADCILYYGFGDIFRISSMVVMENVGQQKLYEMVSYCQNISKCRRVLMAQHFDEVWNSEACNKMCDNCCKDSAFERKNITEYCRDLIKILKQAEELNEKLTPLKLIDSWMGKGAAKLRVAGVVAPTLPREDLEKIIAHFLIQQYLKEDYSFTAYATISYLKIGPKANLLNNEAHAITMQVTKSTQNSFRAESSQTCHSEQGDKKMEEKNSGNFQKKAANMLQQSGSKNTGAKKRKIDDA
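50 nM RECQ1T1 preincubated 15 min with compound in Tris pH 8.0 buffer with MgCl2, DTT, Tween-20 and 2.5 ug/ml poly(dI-dC); started with 200 nM TAMRA/BHQ-2 forked duplex and 2 mM ATP. Unwinding read as fluorescence (525/598 nm), two reads 2 h apart.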
APEX1 inh – inhibitors of human APE1 endonuclease. P27695. recombinant APE1, TAMRA/BHQ-2 abasic DNA cleavage fluorescence. Potency, µM (titrated, usually from 65.8 µM), without a hit: top-dose activity change, negative = inhibition, most hits filed as inhibitors. 0.35% of 350,000 active;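 also: plate controls were vehicle for no effect and reference inhibitor for full effect; nearly all actives have a fitted effect of over 55% in size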
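Readout is kinetic fluorescence (ex 525, em 598 nm) from cleavage of 50 nM TAMRA/BHQ-2 THF abasic duplex by 0.75 nM APE1, compound added 15 min beforehand at RT.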
BLM helicase inh – inhibitors of human Bloom syndrome helicase BLM. P54132. recombinant BLM DNA unwinding, fluorescence dequenching. Potency, µM (series often up to 56.1 µM), for inactives: at the top dose activity change, negative = inhibition, usual class: inhibitors. 0.2% of 350,000 active. AID 2528;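 also: plate controls were vehicle for no effect and no enzyme for full effect; nearly all actives have a fitted effect of over 35% in size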
RECQ1 inh conf – confirmation of human RECQ1 helicase inhibitors | Potency, µM (highest dose often 229 µM), for the others: at the highest dose activity change, negative = inhibition, hits mostly inhibitors | shares compounds with RECQ1 inh-1 | 28% of 610 active | RECQ1 helicase DNA unwinding, fluorescence; also: nearly all actives have a fitted effect of over 45% in size
RECQ1 ADP FP – displaces ADP in a fluorescence polarization counter-screen for RECQ1 hits | shares compounds with RECQ1 inh-1 | ADP fluorescence polarization displacement counterscreen | Potency, µM (series often up to 228 µM), without a hit: at the top dose activity change, negative = inhibition, actives largely listed as inhibitors | 27% of 530 active | AID 2711; also: nearly all actives have a fitted effect of over 45% in size
RECQ1 inh-2 – RECQ1 helicase inhibition confirmed, round 2; shares compounds with RECQ1 inh-1; recombinant RECQ1 DNA unwinding, red fluorescence; Potency, µM (doses to about 119 µM), for the others: at the top dose activity, negative = inhibition, most hits filed as inhibitors; 15% of 1,100 active; AID 504841; also: nearly all actives have a fitted effect of over 50% in size
* hit, by the source's call; i = inactive; u = inconclusive; x = no result given; [ ] = dose if it differs, or a comment. In the library only some 0.78% were active in any assay of this set; here they are far more common. Calls follow the shape of the dose curve; as a rule, active = well fitted curve in the direction sought with a large enough effect; inconclusive = small, poorly fitted or top-dose-only effect, or another doubt; inactive = no such curve, though single readings can be large; an effect the other way counts as inactive or inconclusive. Unless noted, % is scaled to controls: 0 for no effect and ±100 for the full control effect; potency is read from the fitted curve at half-maximal effect.

SMILES	L3MBTL1 inh	RECQ1 inh-1	APEX1 inh	BLM helicase inh	RECQ1 inh-2	others
O=C(O)CCCC(=O)N1CCc2cc(S(=O)(=O)NCc3ccccc3)ccc21	-22%	-10%	9%	1%	x	RECQ1 inh conf=-8%;RECQ1 ADP FP=11%
N#Cc1c(-c2cccc(C(F)(F)F)c2)no[n+]1[O-]	x	x	-8%	x	x
O=C(C1COc2ccccc2O1)N1CCc2ccccc21 (configuration not stated)	u	u	u	-22%	13µM*
CCc1ccc(C2C(C(=O)Nc3ccccc3OC)=C(C)Nc3nc(SCc4ccccc4)nn32)cc1 (configuration not stated)	x	x	x	-3%	x
CC(C)=C1C(=O)NN(c2ccc(F)c(Cl)c2)C1=O	-18%	32µM*	-3%	-2%	-12%
CN(C)CCOC(=O)c1ccc2[nH]c3c(c2c1)CSCC3	x	2%	-3%	31%	x
Nc1ccc(N2CCN(c3ccc(F)cc3)CC2)cc1	-14%	i	10%	0%	x
Cc1cc(C(F)(F)F)n2[nH]c(=O)c(N=Nc3ccccc3)c2n1	x	10µM*	0%	3%	x	RECQ1 inh conf=3%[114 µM];RECQ1 ADP FP=13%[91.9 µM]
CC(=O)Nc1ccc(NC(=O)CC2Nc3cccc4cccc(c34)NC2=O)cc1 (configuration not stated)	-5%	-3%	-5%	-6%	x
Cc1ccc(NC(=O)CN(CCc2ccccc2)S(=O)(=O)c2ccccc2)c(C)c1	x	x	x	-12%	x
O=C1/C(=C/c2ccco2)SC(=S)N1c1cccnc1	3.2µM*	8.9µM*	4µM*	32µM*	x	RECQ1 inh conf=50µM*;RECQ1 ADP FP=50µM*
CC(=O)N1N=C(c2ccccc2)OC1c1ccc([N+](=O)[O-])s1 (configuration not stated)	x	35µM*	u	5%	u
C[C@@H]1/C=C\CC(=O)OC[C@H]2O[C@@H](C=C[C@@H]2O)[C@H](C)/C=C\CC(=O)OC1	x	-1%[11.5 µM]	13%[12.4 µM]	-2%[12.4 µM]	x
CC1(C)CC2CC(C)(CN2S(=O)(=O)c2ccc(C(=O)Nc3cccc(S(=O)(=O)N4CCOCC4)c3)cc2)C1 (configuration not stated)	-12%	-2%	-1%	-8%	x	RECQ1 inh conf=-12%;RECQ1 ADP FP=1%
O=C1N/C(=N\S(=O)(=O)Cc2ccccc2)S/C1=C/c1cc([N+](=O)[O-])ccc1O	-18%	13%	-1%	-6%	x	RECQ1 inh conf=20%;RECQ1 ADP FP=-2%
O=C(Nc1ccc(S(=O)(=O)Nc2nccs2)cc1)c1ccc(=O)[nH]c1	-29%	u	u	-28%	u
CCOC(=O)c1ccc(CC(=O)c2ccc(O)c(O)c2O)o1	u	1.4µM*	u	-6%	x	RECQ1 inh conf=5%[114 µM];RECQ1 ADP FP=2%[91.9 µM]
CSc1ccc(C2C(C#N)=C(N)Oc3c2ccc(=O)c2c(C)oc(C)c32)cc1 (configuration not stated)	u	u	u	-4%	u
Cc1ccc(S(=O)(=O)c2cc3c(=O)n4ccccc4nc3n(Cc3ccco3)c2=N)cc1	-18%[11.4 µM]	14µM*	u	-5%	u
CCCc1cc(=O)[nH]c2nnc(SCCC(C)C)n12	x	x	x	1%	x
C=CCn1c(=O)n([C@@H]2O[C@H](CO)[C@@H](O)[C@H]2O)c2nc(N)[nH]c(=O)c21	x	x	-1%	x	x
Cc1cc(C)cc(OCC(=O)Nc2nonc2NC(=O)COc2cc(C)cc(C)c2)c1	-3%	u	4%	-4%	-1%
COc1ccccc1C1CC(=O)Oc2cc3c(cc21)OCO3 (configuration not stated)	x	35µM*	32µM*	-30%[75.6 µM]	28µM*
c1ccc(-c2nc(-c3ccccn3)nc(-c3ccccn3)n2)nc1	x	2%	2%	6%	x
Cc1ccnc(NC(c2cc(C)ccc2O)c2ccc3cccnc3c2O)c1 (configuration not stated)	x	x	x	-8%	x
COc1ccc(CNCc2ccc(C(=O)O)s2)cc1	x	x	x	-4%	x

Source: PubChem (National Center for Advancing Translational Sciences (NCATS))
